Counter-ions that a name gives are not always drawn. ± gives the standard deviation of the averaged measurements. The full ranking holds about 1,900 compounds; the median of “normalised cell viability (NPI; 0 = phenylarsine oxide control, 1 = DMSO control)” is about 1, and the lowest 2% start at about 0.039. The sample holds the lowest values, similar compounds and a random draw of the others, so the mix is not that of the screen.
Test system: NCI-H1944
Assay: normalised cell viability (NPI; 0 = phenylarsine oxide control, 1 = DMSO control) (fraction of DMSO control); NCI-H1944 is a non-small cell lung cancer line; higher = more viable cells (less compound toxicity)
Conditions: 6 days
[1] = glucocorticoid arm: hydrocortisone 2.75 uM co-treatment, compound 1 µM
[2] = glucocorticoid arm: hydrocortisone 2.75 uM co-treatment, compound 5 µM
[3] = glucocorticoid arm: hydrocortisone 2.75 uM pre-treated 2 days and continued, compound 1 µM
[4] = glucocorticoid arm: hydrocortisone 2.75 uM pre-treated 2 days and continued, compound 5 µM
[5] = glucocorticoid arm: vehicle, compound 1 µM
[6] = glucocorticoid arm: vehicle, compound 5 µM
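Also: CTB read-out in 384-well plates, triplicate wells, NPI normalised per plate against 1 µM phenylarsine oxide (0) and 0.1% DMSO (1) controls.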

Compound	normalised cell viability [1]	normalised cell viability [2]	normalised cell viability [3]	normalised cell viability [4]	normalised cell viability [5]	normalised cell viability [6]
CO[C@H]1C(=O)[C@]2(C)[C@@H](OC)C[C@H]3OC[C@@]3(OC(C)=O)[C@H]2[C@H](OC(=O)c2ccccc2)[C@]2(O)C[C@H](OC(=O)[C@H](O)[C@@H](NC(=O)OC(C)(C)C)c3ccccc3)C(C)=C1C2(C)C [Cabazitaxel]	0.191 ± 0.012	1.05 ± 0.021	0.468 ± 0.0065	1.05 ± 0.015	0.0505 ± 0.01	1.007 ± 0.0058
CC(=O)O[C@H]1C(=O)[C@@]2(C)[C@H]([C@H](OC(=O)c3ccccc3)[C@]3(O)C[C@H](OC(=O)[C@H](O)[C@@H](NC(=O)c4ccccc4)c4ccccc4)C(C)=C1C3(C)C)[C@]1(OC(C)=O)CO[C@@H]1C[C@@H]2O [Paclitaxel; Taxol]	0.131 ± 0.0057	1.03 ± 0.01	0.466 ± 0.032	1.02 ± 0.011	0.0302 ± 0.0049	1.01 ± 0.01
CC(=O)O[C@@]12CO[C@@H]1C[C@H](O)[C@@]1(C)C(=O)[C@H](O)C3=C(C)[C@@H](OC(=O)[C@H](O)[C@@H](NC(=O)OC(C)(C)C)c4ccccc4)C[C@@](O)([C@@H](OC(=O)c4ccccc4)[C@H]21)C3(C)C [Docetaxel]	0.159 ± 0.0035	0.163 ± 0.0095	0.462 ± 0.023	0.518 ± 0.015	0.049 ± 0.0034	0.0428 ± 0.0097
CC(=O)O[C@H]1C(=O)[C@@]2(C)[C@H]([C@H](OC(=O)c3ccccc3)[C@]3(O)C[C@H](OC(=O)[C@H](O)[C@@H](NC(=O)c4ccccc4)c4ccccc4)C(C)=C1C3(C)C)[C@]1(OC(C)=O)CO[C@@H]1C[C@@H]2O [Taxol]	0.122 ± 0.012	0.117 ± 0.015	0.8513 ± 0.0064	0.802 ± 0.051	0.0515 ± 0.0084	0.0382 ± 0.0051
COC(=O)C1=C(C)NC(C)=C([N+](=O)[O-])C1c1ccccc1C(F)(F)F (racemic)	0.99 ± 0.0072	0.942 ± 0.02	0.9753 ± 0.0031	0.9355 ± 0.00071	0.962 ± 0.01	0.947 ± 0.011
CCC1=C[C@@H]2CN(C1)Cc1c([nH]c3ccccc13)[C@@](C(=O)OC)(c1cc3c(cc1OC)N(C)[C@H]1[C@@](O)(C(=O)OC)[C@H](OC(C)=O)[C@]4(CC)C=CCN5CC[C@]31[C@@H]54)C2 [Vinorelbine tartrate]	0.327 ± 0.0017	0.35 ± 0.02	0.629 ± 0.017	0.683 ± 0.036	0.0577 ± 0.0028	0.0356 ± 0.0026
CC[C@]1(O)C[C@@H]2CN(CCc3c([nH]c4ccccc34)[C@@](C(=O)OC)(c3cc4c(cc3OC)N(C)[C@H]3[C@@](O)(C(=O)OC)[C@H](OC(C)=O)[C@]5(CC)C=CCN6CC[C@]43[C@@H]65)C2)C1 [Vinblastine sulfate salt]	0.361 ± 0.02	0.337 ± 0.021	0.795 ± 0.17	0.94 ± 0.023	0.0757 ± 0.0017	0.0495 ± 0.005
CC[C@]1(O)C[C@@H]2CN(CCc3c([nH]c4ccccc34)[C@@](C(=O)OC)(c3cc4c(cc3OC)N(C)[C@H]3[C@@](O)(C(=O)OC)[C@H](OC(C)=O)[C@]5(CC)C=CCN6CC[C@]43[C@@H]65)C2)C1 [Vinblastine sulfate salt; Vinblastine sulfate]	0.354 ± 0.019	1.023 ± 0.0058	0.621 ± 0.029	1.03 ± 0.027	0.0439 ± 0.00099	1.017 ± 0.0058
C=CCN1CCc2c(cc(O)c(O)c2Br)[C@@H](c2ccccc2)C1 [R(+)-6-Bromo-APB hydrobromide]	0.986 ± 0.017	1.01	0.989 ± 0.0095	1 ± 0.011	0.976 ± 0.011	0.9827 ± 0.0035
COc1c/c(=C2\C=c3ccccc3=N2)[nH]/c1=C\c1[nH]c(C)cc1C [Obatoclax mesylate (GX15-070)]	0.972 ± 0.014	0.42 ± 0.019	1 ± 0.0087	1.03 ± 0.015	0.564 ± 0.07	0.0292 ± 0.0041
Cc1cc(C)c(/C=C2\C(=O)Nc3ccccc32)[nH]1	1.06 ± 0.01	1.09 ± 0.015	1.07 ± 0.044	1.12 ± 0.017	1.03	1.03 ± 0.011
Cc1cc(C)c(/C=C2\C(=O)Nc3ccccc32)[nH]1 [Semaxanib (SU5416)]	1.09 ± 0.011	1.15 ± 0.046	1.09 ± 0.011	1.11 ± 0.017	1.023 ± 0.0058	1.027 ± 0.0058
O=C(O)CCC(NC(=O)c1ccccc1C(=O)O)C(=O)O [Phthalamoyl-L-glutamic acid trisodium]	0.9933 ± 0.0031	1.06 ± 0.021	0.869 ± 0.23	1.03 ± 0.025	0.997 ± 0.0052	1.006 ± 0.0063
CC(NC(=O)Cc1cc(F)cc(F)c1)C(=O)NC1C(=O)N(C)c2ccccc2-c2ccccc21 (configuration not stated)	0.977 ± 0.0072	0.998 ± 0.0035	0.983 ± 0.015	0.999 ± 0.019	0.9847 ± 0.0057	0.9813 ± 0.007
COc1cc(=O)n(C)c2c(OCC(O)C(C)(C)O)cccc12 (configuration not stated) [Foliosidine]	1.005 ± 0.0081	0.99 ± 0.01	0.9877 ± 0.0067	0.981 ± 0.012	0.998 ± 0.011	0.9963 ± 0.0021
O=C(CCCCCCC(=O)Nc1ccccc1)NO	0.959 ± 0.016	0.569 ± 0.04	0.978 ± 0.013	0.912 ± 0.015	0.969 ± 0.011	0.075 ± 0.0018
O=C(CCCCCCC(=O)Nc1ccccc1)NO [Vorinostat (SAHA, MK0683)]	0.94 ± 0.017	0.585 ± 0.025	0.959 ± 0.0017	0.955 ± 0.048	1.003 ± 0.0058	0.0617 ± 0.0036
CC(C)(C)OC(=O)Nc1ccc(-c2cc(C(=O)NCCCCCCC(=O)NO)no2)cc1	0.9572 ± 0.0081	0.244 ± 0.23	0.991 ± 0.025	0.677 ± 0.31	0.806 ± 0.15	0.0189 ± 0.02
O=C(CCCCCCC(=O)Nc1ccccc1)NO [Vorinostat; SAHA]	0.928 ± 0.018	1.04 ± 0.04	0.95 ± 0.0036	1.02	0.995 ± 0.015	0.9983 ± 0.0029
N=C(N)NCCC[C@H](N)C(=O)O [L-Arginine]	1 ± 0.018	0.997 ± 0.0027	0.994 ± 0.0066	1 ± 0.011	0.986 ± 0.0085	1.001 ± 0.0081
CC1(C)CNc2cc(NC(=O)c3cccnc3NCc3ccncc3)ccc21 [Motesanib Diphosphate]	1.02 ± 0.011	1 ± 0.031	1 ± 0.012	0.992 ± 0.026	1.001 ± 0.0076	1.002 ± 0.0076
O=C1NC(=O)C(=Cc2ccc(-c3ccc(F)cc3)o2)S1 (stereo in doubt)	1 ± 0.018	1 ± 0.014	0.996 ± 0.013	1.01	0.991 ± 0.0027	0.9913 ± 0.0083

Source: the supplement of paper PMC8285479
